Data: PubChem BioAssay (NCATS)
Values joined by “and” are separate entries in the source; they are usually repeats but may differ in a detail not shown here. Equal entries are not always repeated. Results filed as inconclusive are left out. Active and inactive are the calls of the source. Unless noted, the call rests on the fitted dose curve; in most records, active means well fitted curve in the direction sought with a large enough effect; inconclusive means small, poorly fitted or top-dose-only effect, or another doubt; inactive means no such curve, though single readings can be large; an effect the other way counts as inactive or inconclusive.

Assays:
[1] = Cell Viability - BJ (AID 421; calls by dose curve;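 further: potency means the concentration at half of the fitted maximal effect; cells exposed to compound for 40 hours at 37 °C before readout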); settings: BJ fibroblast viability, qHTS
Method in brief: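 Luminescent ATP signal (CellTiter-Glo, 20 min at room temperature) served as the read-out of viable BJ cells after 40 hours of compound treatment. Responses were scaled between DMSO and 100 uM tamoxifen, and AC50 values were obtained by Hill modeling.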

[2] = Cell Viability - MRC5 (AID 434; calls by dose curve;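 further: potency means the concentration at half of the fitted maximal effect; cells exposed to compound for 40 hours at 37 °C; potency reflects cytotoxicity seen as loss of intracellular ATP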); settings: MRC5 lung fibroblast viability, qHTS
Method in brief: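 qHTS cytotoxicity in human lung fibroblast MRC5 cells; 40 hr treatment, 37 °C; cellular ATP by luciferase luminescence; DMSO = 0%, 100 uM tamoxifen = 100% inhibition; Hill-fit AC50.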

[3] = Cellular Toxicity (caspase-3) HepG2 (AID 654); settings: HepG2 caspase-3 activation, luminescence; series mostly up to 92.2 µM;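 further: cells exposed to compound for 16 hours before reading; 0% = DMSO alone and 100% = caspase signal from 100 µM tamoxifen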
Method in brief: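 Cells plated 5 hr at 37 °C, compound added, incubated 16 hr at 37 °C. Caspase-Glo 3/7 reagent followed, 20 min at room temperature, then luminescence read. Activation scored as signal increase; AC50 from Hill fit.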

[4] = Cellular Toxicity (caspase-3) Jurkat (AID 655); settings: Jurkat caspase-3 activation, luminescence; caspase-3 activation: at 92.2 µM (top of the series), DMSO = 0%, tamoxifen = 100%;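 further: cells exposed to compound for 16 h at 37 °C before reading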
Method in brief: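 Jurkat cells (5000/well) in complete medium were treated with compounds for 16 hr at 37 °C, then Caspase-Glo 3/7 luminescence was read after 20 min at room temperature. Data normalized to DMSO (basal) and 100 uM tamoxifen (100%); AC50 from Hill fit.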

[5] = Cellular Toxicity (caspase-3) SHSY5Y (AID 657); settings: SH-SY5Y caspase-3 activation; series mostly up to 91.7 µM
Method in brief: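 SH-SY5Y human neuroblastoma cells (1500/well) were treated with compounds for 16 h at 37 °C, then Caspase-Glo 3/7 luminescence was read after 1 h at room temperature. Data normalized to DMSO and 10 uM staurosporine; AC50 from Hill fits.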

[6] = Cellular Toxicity (caspase-3) BJ (AID 658); settings: BJ fibroblasts, luminescence; Potency: caspase-3 activation; series mostly up to 91.7 µM
Method in brief: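 Readout: Caspase-Glo 3/7 luminescence increase in BJ cells after 16 hr treatment at 37 °C. Staurosporine and tamoxifen served as positive controls; AC50 values came from Hill modelling of data normalized to DMSO and 10 uM staurosporine.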

[7] = Cellular Toxicity (caspase-3) MRC-5 (AID 659); settings: MRC-5 cells, luminescence, normalized: DMSO 0%, 10 µM staurosporine 100%; series mostly up to 91.7 µM
Method in brief: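 Concentration-dependent caspase 3/7 activation is measured in human normal lung fibroblasts (MRC-5) following 16-hour treatment. AC50 values come from standard Hill-equation modeling of luminescence normalized to DMSO and 10 uM staurosporine.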

[8] = Cellular Toxicity (caspase-3) Mesangial (AID 660); settings: mesangial cells, normalized: DMSO 0%, 100 µM tamoxifen 100%; series mostly up to 91.7 µM;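 further: combined caspase 3 and 7 activity read by Caspase-Glo luminescence; cells exposed to compound for 16 h before the caspase read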
Method in brief: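 Mesangial cells, 1000/well, 5 h settle at 37 °C; compound 16 h, 37 °C; Caspase-Glo 3/7 reagent 20 min RT; luminescence. Norm.: DMSO = 0%, tamoxifen 100 uM = 100%. AC50, Hill fit.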

[9] = Cellular Toxicity (caspase-3) SK-N-SH (AID 661); settings: SK-N-SH caspase-3 activation, qHTS, DMSO as zero, staurosporine as full; series mostly up to 91.7 µM
Method in brief: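 Human neuroblastoma SK-N-SH, 1500 cells/well, 5 hr pre-incubation, then compound 16 hr, 37 °C. Caspase-Glo 3/7 reagent, 1 hr RT, luminescence. Norm. to DMSO/10 uM staurosporine; Hill-fit AC50.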

[10] = Cellular Toxicity (caspase-3) Hek293 (AID 664); settings: HEK293 caspase-3 activation, DMSO = 0%, 100 µM tamoxifen = 100%; at 92.2 µM (top of the series);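 further: cells exposed to compound for 16 h at 37 °C before readout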
Method in brief: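 Cells plated, 5 hr at 37 °C; compounds added; 16 hr at 37 °C; Caspase-Glo 3/7 reagent, 20 min RT; luminescence read. Activation expressed relative to DMSO and 100 uM tamoxifen, AC50 by Hill model.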

[11] = Cellular Toxicity (caspase-3) Renal Proximal Tubule (AID 667); settings: renal proximal tubule cells, primary cells freshly taken from rat; Potency: caspase-3 activation; series mostly up to 91.7 µM;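 further: cells exposed to compound for 16 hours at 37 °C before detection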
Method in brief: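 Primary rat proximal tubule cells, 1000/well, 5 h plating at 37 °C, then compound 16 h at 37 °C. Caspase-Glo 3/7 reagent, 1 h RT, luminescence. Normalized to DMSO (basal) and 10 uM staurosporine (100%); Hill-fit AC50.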

[12] = MultiTox-Fluor Cytotoxicity Assay - LYMP1-001 - Dead Cells (AID 946); settings: LYMP1-001 lymphoblastoid cells, dead-cell protease fluorescence; series mostly up to 92.2 µM;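 further: 0% = DMSO and 100% = tetraoctylammonium bromide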
Method in brief: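 AC50 from Hill fit of concentration-response; data normalized to DMSO (basal) and 15 uM tetraoctylammonium bromide (100%). LYMP1-001 lymphoblastoid cells, 2500/well, 16 hr compound at 37 C; dead-cell protease fluorescence, Ex/Em 485/520.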

[13] = Cell Viability - LYMP1-002 - Assay at 16 hr (AID 948); settings: LYMP1-002 lymphoblastoid cell viability; series mostly up to 92.2 µM;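 further: 0% = DMSO alone and full effect = 92 µM tetraoctylammonium bromide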
Method in brief: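 Human lymphoblastoid cells (LYMP1-002), 2500/well, were preincubated 5 hr at 37 C, then exposed to compounds for 16 hr at 37 C in complete medium. Cellular ATP was read by CellTiter-Glo luminescence after 30 min at room temperature; AC50 from Hill fits.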

[14] = MultiTox-Fluor Cytotoxicity Assay - LYMP1-002 - Live Cells (AID 955); settings: LYMP1-002 lymphoblastoid live-cell protease fluorescence viability; series mostly up to 46.1 µM; further: on the % scale 0 is the no-effect control and ±100 the full control effect
Method in brief: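 Read-out is live-cell protease activity (cell-permeant GF-AFC substrate, fluorescence Ex/Em=405/510), where a decrease indicates acute toxicity. Human lymphoblastoid cells were treated 16 hours at 37 C in a concentration series, and AC50 values came from standard Hill modelling.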

[15] = Cell Viability - LYMP1-003 - Assay at 24 hr (AID 963); settings: LYMP1-003 lymphoblastoid cell viability; series mostly up to 92.2 µM;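 further: plate controls were DMSO only for no effect and tetraoctylammonium bromide positive control for full effect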
Method in brief: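 Cells seeded at 2500/well, 5 hr at 37 C; compounds added; 24 hr at 37 C; CellTiter-Glo added, 30 min room temperature; luminescence read. Decrease in ATP taken as cytotoxicity, AC50 from Hill modelling.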

[16] = Cell Viability - LYMP2-026 (AID 989); settings: LYMP2-026 lymphoblastoid cell viability, qHTS; series mostly up to 92.2 µM;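 further: cells exposed to compound for 24 h at 37 °C; on the % scale 0 is the no-effect control and ±100 the full control effect; nearly all actives have a fitted effect of over 50% in size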
Method in brief: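 Luminescent ATP signal (CellTiter-Glo, 30 min room temperature) measures viable lymphoblastoid cells after 24 hr compound treatment at 37 C. Decreased ATP reflects acute toxicity; AC50 values come from Hill-equation modeling.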

[17] = Cell Viability - LYMP1-002 - Assay at 24 hr (AID 993); settings: LYMP1-002 lymphoblastoid cells viability; series mostly up to 92.2 µM; further: on the % scale 0 is the no-effect control and ±100 the full control effect
Method in brief: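 Cells plated 2500/well, 5 hr 37 C; compounds added, 24 hr 37 C; CellTiter-Glo added, 30 min RT; luminescence read. Tetraoctylammonium bromide positive control. Hill-equation AC50.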

[18] = qHTS Assay for Identification of Small Molecule Inducers of Hypoxia Response (AID 2120; active means well fitted curve in the direction sought with a large enough effect in the signal ratio, with a control signal flat, not every such curve was filed as active; the % refers to the signal ratio; further: 0% is about no effect); settings: hypoxia response reporter cells, beta-lactamase ratio readout; series mostly up to 104 µM
Method in brief: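 ME-180 HRE-bla cells plated in Opti-MEM/0.5% dialyzed FBS, rested 4-5 h, then dosed with compound titrations by pin tool. After 17 h at 37 degrees C, CCF4 dye loaded 2.5 h at RT; 460/530 nm ratio gave %Activity and AC50.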

[19] = target: Peroxisome proliferator-activated receptor alpha (Homo sapiens) (UniProt Q07869); assay: qHTS assay for small molecule agonists of the peroxisome proliferator-activated receptor alpha (PPARalpha) signaling pathway (AID 651778); settings: PathHunter PPARalpha complementation, chemiluminescence, 6 h; max response: stronger effect = higher value; further: % of control where 0% means no effect
Peroxisome proliferator-activated receptor alpha (Homo sapiens), sequence (Q07869 whole entry, looked up): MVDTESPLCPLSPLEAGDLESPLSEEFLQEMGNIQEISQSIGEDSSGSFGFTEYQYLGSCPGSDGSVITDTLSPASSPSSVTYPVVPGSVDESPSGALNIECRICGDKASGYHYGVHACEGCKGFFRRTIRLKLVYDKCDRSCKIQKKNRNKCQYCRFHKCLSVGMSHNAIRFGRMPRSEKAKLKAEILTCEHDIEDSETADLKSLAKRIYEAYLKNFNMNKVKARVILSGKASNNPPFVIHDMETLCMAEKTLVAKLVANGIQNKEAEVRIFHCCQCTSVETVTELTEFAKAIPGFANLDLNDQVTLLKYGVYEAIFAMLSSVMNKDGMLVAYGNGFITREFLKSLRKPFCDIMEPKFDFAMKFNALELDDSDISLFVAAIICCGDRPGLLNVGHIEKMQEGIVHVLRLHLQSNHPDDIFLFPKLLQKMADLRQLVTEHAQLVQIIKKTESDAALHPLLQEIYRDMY
Method in brief: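 Chemiluminescence from complemented enzyme reported PPARalpha activation in cells after 6 hr of compound treatment at 37 C. The detection reagent was incubated for 60 min at room temperature, and compounds were scored as agonists.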

[20] = qHTS assay for cell viability of the p53RE-bla HCT-116 cell line (AID 743292); settings: p53RE-bla HCT-116 viability, ATP luminescence, 16 h; series mostly up to 95 µM; further: on the % scale 0 is the no-effect control and ±100 the full control effect; nearly all actives have a fitted effect of over 55% in size
Method in brief: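 Viability of compound-treated p53RE-bla HCT-116 cells is taken from ATP-dependent luciferase luminescence. Treatment lasts 16 h at 37 C after a 5 h settling period; detection follows 30 min at room temperature.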

CC(/C=C/C=C(C)/C=C/C(=O)O)=C\C=C\C=C(C)\C=C\C=C(C)\C=C\C(=O)O
inactive: Potency [1] > 92 µM | Potency [2] > 92 µM | Potency [3] | Potency [4] | Potency [5] | Potency [6] | outcome [7] | outcome [8] | outcome [9] | caspase-3 activation [10] -7.2% | Potency [11] | Potency [12] | Potency [13] | outcome [14] | Potency [15] | Potency [16] | Potency [17] | Potency [18] | max response [19] -2.62% | Potency [20]

NC(=O)Nc1nc2ccccc2[nH]1
inactive: Potency [1] > 92 µM | Potency [2] > 92 µM | Potency [3] | Potency [4] | Potency [5] | Potency [6] | outcome [7] | outcome [8] | outcome [9] | caspase-3 activation [10] -0.34% | Potency [11] | Potency [12] | Potency [13] | outcome [14] | Potency [15] | Potency [16] | Potency [17] | Potency [18] | max response [19] -2.7% | Potency [20]

Nc1cnn([C@@H]2O[C@H](CO)[C@@H](O)[C@H]2O)c(=O)n1
inactive: Potency [1] > 92 µM | Potency [2] > 92 µM | Potency [3] | Potency [4] | Potency [5] | Potency [6] | outcome [7] | outcome [8] | outcome [9] | caspase-3 activation [10] -2.69% | Potency [11] | Potency [12] | Potency [13] | outcome [14] | Potency [15] | Potency [16] | Potency [17] | Potency [18] | max response [19] -1.23% | Potency [20]

Nc1cc([N+](=O)[O-])ccc1O
inactive: Potency [1] > 92 µM | Potency [2] > 92 µM | Potency [3] | Potency [4] | Potency [5] | Potency [6] | outcome [7] | outcome [8] | outcome [9] | caspase-3 activation [10] -0.467% | Potency [11] | Potency [12] | Potency [13] | outcome [14] | Potency [15] | Potency [16] | Potency [17] | Potency [18] | max response [19] -13.4% and -8.79% | Potency [20]

CC(=O)CC(=O)Nc1ccccc1
inactive: Potency [1] > 92 µM | Potency [2] > 92 µM | Potency [3] | Potency [4] | Potency [5] | Potency [6] | outcome [7] | outcome [8] | outcome [9] | caspase-3 activation [10] -0.00159% | Potency [11] | Potency [12] | Potency [13] | outcome [14] | Potency [15] | Potency [16] | Potency [17] | Potency [18] | max response [19] 0.169% and 0.0126% | Potency [20]

O=[N+]([O-])c1ccccc1Nc1ccccc1
inactive: Potency [1] > 92 µM | Potency [2] > 92 µM | Potency [3] | Potency [4] | Potency [5] | Potency [6] | outcome [7] | outcome [8] | outcome [9] | caspase-3 activation [10] -0.0405% | Potency [11] | Potency [12] | Potency [13] | outcome [14] | Potency [15] | Potency [16] | Potency [17] | Potency [18] | max response [19] -0.358% | Potency [20]
